Measurements taken from PubChem BioAssay AID504329 (Southern Research Specialized Biocontainment Screening …, 2011).
Out of some 340,000 compounds screened, about 1,000 (0.29%) were called active. Rule as the data show it: inconclusive = inhibition above about 27% without an active follow-up result; inactive = below that. A selection follows. Potency and affinity values are given separately.

assay: NS1A inhibition, H1N1 influenza, cell based functional assay (AID 504329); conditions: percent inhibition, at 12.5 µM, active compounds read high

Row | SMILES | inhibition
1 | Cc1nc(-c2ccc(Cl)cc2)sc1C(=O)O | -5.39% (inactive)
2 | O=C1COc2ccc(S(=O)(=O)N3CCN(c4ccccc4)CC3)cc2N1 | 6.48% (inactive)
3 | CN(CC(=O)N1CCN(C2CCCCC2)CC1)S(=O)(=O)c1cccc2nsnc12 | 0.79% (inactive)
4 | CC(Sc1nnc(-c2cccnc2)o1)C(=O)NC1CCCC1 (stereo unspecified) | -4.28% (inactive)
5 | CC(=O)N(C)c1ccc(N=Nc2ccc3ncccc3c2)cc1 | 18.9% (inactive)
6 | Cc1ccc2ncccc2c1 | -1.21% (inactive)
7 | Nc1ccc(N=Nc2ccccc2)cc1 | 10.5% (inactive)
8 | Nc1ccc2ncccc2c1 | 7.98% (inactive)
9 | c1cnc2ccc(-c3ccc4ncccc4c3)cc2c1 | 2.05% (inactive)
10 | Nc1ccc(N=Nc2ccc(N)cc2)cc1 | -2.48% (inactive)
11 | CC(C)CN(C(=O)c1ccc(=O)n(C)n1)c1c(N)n(Cc2ccccc2)c(=O)[nH]c1=O | -3.79% (inactive)
12 | COc1ccccc1NS(=O)(=O)c1cccc(NC(=O)c2cncc(Br)c2)c1 | -6.77% (inactive)
13 | COc1cccc(Oc2c(C)oc3c(CN4CCOCC4)c(O)ccc3c2=O)c1 | 8.63% (inactive)
14 | Cn1c(N)c(C(=O)CSc2nc3ccccc3c(=O)n2Cc2ccccc2)c(=O)n(C)c1=O | 10.1% (inactive)
15 | Cc1ccc(CNC(=O)CCC2CCCN(Cc3c(C)nn(C(C)C)c3C)C2)o1 (stereo unspecified) | 7.13% (inactive)
16 | Cc1ccc(Cn2c(C(CO)Nc3nc(-c4ccc(Cl)c([N+](=O)[O-])c4)cs3)nc3ccccc32)cc1 (stereo unspecified) | 1.74% (inactive)
17 | O=C(Cc1cccs1)Nc1nnc(SCC(=O)NC2CCCCC2)s1 | 3.29% (inactive)
18 | CCN(CC)c1nc(-c2ccccn2)nc(-c2ccccc2)c1C#N | 2.62% (inactive)
19 | C=CCNc1nc(-c2ccccc2)c(C(=O)OCC)cc1C#N | 10.4% (inactive)
20 | Oc1ccccc1-c1nc(NC2CCCC2)c2ccccc2n1 | -9.82% (inactive)
21 | C=CCNc1cc(C(F)(F)F)nc(-c2ccccn2)n1 | -12.7% (inactive)
22 | Cc1nnc(-c2ccccc2)nc1N(C)C | -13.6% (inactive)
23 | CC(C)Nc1nc(-c2ccccc2)nnc1-c1ccccc1 | -7.91% (inactive)
24 | CC(C)Nc1nc(-c2ccccn2)nc(-c2ccccc2)c1C#N | 1.07% (inactive)

Row | SMILES | inhibition
25 | c1ccc(-c2nc(NC3CCCC3)c3ccccc3n2)cc1 | -1.14% (inactive)
26 | CC(C)c1ccc(NC(=S)Nc2ccc3[nH]c(=O)[nH]c3c2)cc1 | 1.94% (inactive)
27 | Cc1ccc(S(=O)(=O)N2CCOCC2)cc1NS(=O)(=O)c1ccc(F)c(F)c1 | -3.51% (inactive)
28 | Cc1c(C(=O)Nc2ccccc2)c2cc(O)ccc2n1Cc1ccccc1 | -3.07% (inactive)
29 | O=C1CCCN1CCC1CCN(C2CC(=O)N(Cc3ccc(N4CCCC4=O)cc3)C2=O)CC1 (stereo unspecified) | 18.3% (inactive)
30 | COc1ccc(OC)c(C(=O)CN2CCN(S(=O)(=O)c3ccc(Br)cc3)CC2)c1 | 0.97% (inactive)
31 | NC(=O)c1nsc(C(=O)N(c2ccc(F)cc2)C(C(=O)NC2CCCC2)c2ccncc2)c1N (stereo unspecified) | 7.29% (inactive)
32 | CC1CCC2(CC1)C(Nc1cccc(Cl)c1)=NC(=S)N2CC#N (stereo unspecified) | 11.2% (inactive)
33 | NC(=O)c1c(NC(=O)Cn2nc(C(=O)O)c3ccccc3c2=O)sc2c1CCC2 | 0.19% (inactive)
34 | CCOC(=O)c1c(NC(=O)CSc2nncn2C)sc(C)c1C | -1.87% (inactive)
35 | COc1cnc(-c2ccccn2)nc1Oc1ccccc1 | 10.4% (inactive)
36 | COc1ccc(Oc2nc(-c3ccccn3)ncc2OC)cc1 | 7.31% (inactive)
37 | Cc1nc2c(C)cccc2c2c1COC2 | -0.38% (inactive)
38 | CCOC(=O)c1sc(NC(=O)CSc2nc3c(cc2C#N)CCCCC3)c(C#N)c1C | 0.28% (inactive)
39 | Cc1c(NC(=O)c2ccc(C(=O)Nc3c(C)n(C)n(-c4ccccc4)c3=O)cc2)c(=O)n(-c2ccccc2)n1C | 11.8% (inactive)
40 | CCCCC[C@H]1CN(C2CCCCC2)C(=O)[C@@H]1CC(=O)NCc1ccccc1 | -4.52% (inactive)
41 | Cc1ccc2[nH]c3nc(N/N=C/c4cccc(O)c4)nnc3c2c1 | 5.99% (inactive)
42 | Cc1ccc2[nH]c3nc(SCC#N)nnc3c2c1 | 3.03% (inactive)
43 | Cc1ccc(C)c(N(C)S(=O)(=O)c2ccc3[nH]cc(C(=O)NCCN4CCOCC4)c(=O)c3c2)c1 | 13.2% (inactive)
44 | O=[N+]([O-])c1ccc2c(c1N1CCCCC1)=NC1(CCCCC1)[N+]=2[O-] | -7.13% (inactive)
45 | [O-][N+]1=c2ccc(Nc3ccccc3)cc2=NC12CCCCC2 | 16.6% (inactive)
46 | CCCCNc1nc(N)ncc1[N+](=O)[O-] | -2.32% (inactive)
47 | CCCCNc1c([N+](=O)[O-])cc(C(=O)O)cc1[N+](=O)[O-] | 25.7% (inactive)
48 | Cc1noc(C)c1S(=O)(=O)N1CCC(C(=O)O)CC1 | -5.05% (inactive)

Row | SMILES | inhibition
49 | CC1(C)CC(CCN)(Cc2ccccc2Cl)CCO1 (stereo unspecified) | -1.58% (inactive)
50 | COc1ccccc1N1CCN(C(=O)c2c(-c3c(F)cccc3Cl)noc2C)CC1 | -1.81% (inactive)
51 | CN1CCN(c2cccc3c2C(=O)c2ccccc2C3=O)CC1 | 4.2% (inactive)
52 | O=C1c2ccccc2-c2onc3ccc(Oc4ccccc4)c1c23 | 11.9% (inactive)
53 | O=C1C(Cl)=C(N2CCCCC2)C(=O)N1c1ccccc1Cl | -3.44% (inactive)
54 | CCOc1ccc2noc3c2c1C(=O)c1ccccc1-3 | 7.74% (inactive)
55 | O=C1c2ccccc2C(=O)c2cc(N3CCCCC3)ccc21 | -3.43% (inactive)
56 | O=C1c2ccccc2-c2c1cccc2C(=O)N1CCOCC1 | -11.9% (inactive)
57 | N#Cc1c(Cl)cccc1N1CCCC1 | -9.33% (inactive)
58 | Nc1ccccc1N1CCOCC1 | 0.99% (inactive)
59 | O=C(N1CCCC1)C12CC3CC(CC(C3)C1)C2 | -8.92% (inactive)
60 | CCCOc1ccc(C(=O)OCC(=O)c2c(N)n(C)c(=O)n(C)c2=O)cc1OCC | -1.83% (inactive)
61 | CCN(CC(=O)NC(=O)NCc1ccccc1)CC(=O)Nc1cc(Cl)ccc1C | -8.38% (inactive)
62 | CC(C)Cn1c(N)c(C(=O)COC(=O)c2c(F)cccc2F)c(=O)n(C)c1=O | -5.45% (inactive)
63 | Cc1ccc(CCNC(=O)c2ccc(CS(=O)(=O)Cc3ccc(F)cc3)o2)cc1 | 2.69% (inactive)
64 | O=C(NNc1cccc([N+](=O)[O-])c1)/C(=C\c1cccnc1)NC(=O)c1ccccc1 | 9.25% (inactive)
65 | COc1cc(CN(CC(C)C)S(=O)(=O)c2ccccc2Br)cc(OC)c1 | -4.89% (inactive)
66 | Cc1ccc(NC(=O)c2cccc(S(=O)(=O)NCc3ccccc3)c2)nc1 | -4.84% (inactive)
67 | CCN(CC(=O)Nc1ccccc1OC)C(=O)CSCc1ccc(C)cc1 | 1.31% (inactive)
68 | COc1cc(-c2nc(CN3CCN(CC(C)C)C(=O)[C@@H]3C)c(C)o2)ccc1F | 8.73% (inactive)
69 | CCNc1ccccc(-c2ccc3ccccc3n2)c1=O | -10% (inactive)
70 | O=C1c2ccccc2-c2onc3ccc(NCc4ccco4)c1c23 | 26% (inactive)
71 | CC(=C1C(=O)c2ccccc2C1=O)N1CCN(Cc2ccccc2)CC1 | -9.47% (inactive)
72 | CC(=O)N(C)c1ccc(N2CCOCC2)c2c1C(=O)c1ccccc1C2=O | 16.8% (inactive)

Row | SMILES | inhibition
73 | COc1ccccc1N1CCN(Cc2ccccc2)CC1 | -11.8% (inactive)
74 | O=C1C=C(N2CCOCC2)c2ccccc2C1=O | -1.26% (inactive)
75 | O=C(O/N=C/c1ccc(Br)cc1)c1ccc(F)cc1 | 5.19% (inactive)
76 | CCC(C)N(C(=O)COC(=O)CSc1ccc(C)c(C)c1)C1CCS(=O)(=O)C1 (stereo unspecified) | -5.16% (inactive)
77 | COc1ccc2[nH]c(C(=O)NCc3ccccc3)cc2c1 | 15.2% (inactive)
78 | Clc1ccccc1-c1ccc2ncnc(NCc3cccs3)c2c1 | 9.25% (inactive)
79 | Cc1nc(N2CCCCC2)c2ccsc2n1 | -1.56% (inactive)
80 | Cc1ccc(CN2C(=O)C(=O)c3cc(C)ccc32)cc1 | 3.72% (inactive)
81 | CN1CCN(C(c2ccc(F)cc2)c2ccc3cccnc3c2O)CC1 (stereo unspecified) | 7.02% (inactive)
82 | Cc1ccc(C(c2cc(Cl)c3cccnc3c2O)N2CCN(C)CC2)cc1 (stereo unspecified) | 5.08% (inactive)
83 | Oc1c(C(c2ccc(Cl)cc2)N2CCCC2)cc(Cl)c2cccnc12 (stereo unspecified) | -6.42% (inactive)
84 | CCN1CCN(C(c2ccc(C(F)(F)F)cc2)c2ccc3cccnc3c2O)CC1 (stereo unspecified) | 16.8% (inactive)
85 | CN1CCN(C(c2ccccn2)c2cc(Cl)c3cccnc3c2O)CC1 (stereo unspecified) | 14.5% (inactive)
86 | CN1CCN(C(c2ccc(Cl)cc2)c2cc(Cl)c3cccnc3c2O)CC1 (stereo unspecified) | 2.9% (inactive)
87 | CCCCn1c(N)c(N(CCOC)C(=O)COC(=O)COc2c(C)cccc2C)c(=O)[nH]c1=O | -13% (inactive)
88 | CC(C)(C)c1cc(NC(=O)CSc2nncs2)n(-c2ccccc2)n1 | 1.18% (inactive)
89 | Cc1cc(C(=O)NC(Cc2c[nH]c3ccccc23)C(=O)O)c(C)o1 (stereo unspecified) | 1.37% (inactive)
90 | COc1ccc(S(=O)(=O)Nc2ccc3c(c2)N(C(C)=O)CCC3)cc1OC | 4.6% (inactive)
91 | O=C(CNS(=O)(=O)c1ccc(F)cc1)N1CCN(c2ccc(F)cc2)CC1 | -9.78% (inactive)
92 | COc1ccc(C(=O)c2sc(Nc3ccc(NC(C)=O)cc3)nc2C)cc1 | -2.13% (inactive)
93 | CN(C)c1ccc(/C=C2\CCCCC2=O)cc1 | 12.2% (inactive)
94 | CN(C)c1ccc(C=C2C=Cc3ccccc32)cc1 | 11.1% (inactive)
95 | COc1cc(C(=O)N=c2sccn2C)c([N+](=O)[O-])cc1OC | -1.77% (inactive)
96 | O=C(Cn1nnc(-c2ccccc2)n1)N1CCN(c2ccc(F)cc2)CC1 | 11.4% (inactive)
